“And” between values parts separate entries of the source, which are not always exact repeats. Identical values can stand only once. Inconclusive results are not listed. Where a call stands in place of a potency, no number is given. The source made the active and inactive calls. The call rests on the fitted dose curve; in most records, active means well fitted cell-killing curve with a large enough effect; inconclusive means small, poorly fitted or top-dose-only effect; inactive means flat fitted curve, though single readings scatter.

These results are taken from PubChem BioAssay (NCATS).
Potency means the concentration at half of the fitted maximal effect.

The nature of this assay: Cell Viability - N2a (AID 540). Further: nearly all actives have a fitted effect of over 45% in size. To be noted: N2a mouse neuroblastoma cell viability; activity change, negative = cytotoxicity: at 92.2 µM (top of the series). The source says: NIH Chemical Genomics Center [NCGC]
NIH Molecular Libraries Screening Centers Network [MLSCN]
National Institutes of Environmental Health Sciences [NIEHS]
National Toxicology Program [NTP]
We have developed a 1536-well cell-based assay for quantitative high throughput screening (qHTS) against a number of cell lines to determine in vitro cytotoxicity of small molecules. This particular assay uses the N2a cell line which is derived from mouse neuroblastoma.
NCGC Assay Protocol Summary:
The CellTiter-Glo luminescent cell viability assay (Promega) is a homogeneous method to measure the number of viable cells in culture. The end point readout of this assay is based on quantitation of intracellular ATP, an indicator of metabolic activity, using the luciferase reaction. Luciferase catalyzes the oxidation of beetle Luciferin to oxyluciferin and light in the presence of ATP. The luminescent signal is proportional to amount of ATP present.
Using the CellTiter-Glo luminescent cell viability assay, the amount of cellular ATP was measured in the N2a cell line with complete culture medium following compound treatment for 40 hours. The assay was performed in opaque white Kalypsys 1536-well plates. In the screen, tamoxifen and doxorubicin were used as positive controls. Library compounds were measured for their ability to cause acute toxicity in the cell line, as reflected by a decrease in intracellular ATP levels, in a concentration-dependent manner. […] AC50 values were determined from concentration-response data modeled with the standard Hill equation.
qHTS protocol for CellTiter Glo N2a cellular assay
[Step] [Parameter] [Value] [Description]
1. Reagent; 5 uL; 1500 N2a cells/well
2. Time; 5 hr; 37 °C incubation
4. Controls; 23 nL; Tamoxifen 0.34 uM to 100 uM & Doxorubicin 0.02 nM to 100 uM
5. Time; 40 hr; 37 °C incubation
6. Reagent; 5 uL; CellTiter Glo reagent
7. Time; 20 min; Room Temperature
8. Detection; Luminescence; Viewlux plate reader
Keywords: cell viability, cytotoxicity, N2a cell line, luminescence, NTPHTS, NTPHTS_NCGC, NIEHS, EPA, DSSTox, MLSMR, MLSCN, NIH Roadmap, qHTS, NCGC
Consider `CCCCCCCCOC(=O)c1ccccc1C(=O)OCCCCCCCC`, for which the Potency entry is “inactive”.

Turning to `ClC=C(Cl)Cl`, the Potency entry was “inactive”.

Consider `CCCCCl`, for which the Potency result is “inactive”.

As for `O=C1C2CC=CCC2C(=O)N1SC(Cl)(Cl)Cl` (stereo unspecified), the Potency was 20 µM (active) and 10 µM (active).

For the compound `C=CCN=C=S`, the Potency entry is “inactive”.

`COc1ccc2c(c1OC)C(=O)OC2C1c2cc3c(cc2CCN1C)OCO3` (stereo unspecified): the Potency entry is “inactive”.

Take `O=[N+]([O-])c1ccccc1`: the Potency entry is “inactive”.

Consider `C[C@H]1CCC[C@H](O)CCCCCc2cc(O)cc(O)c2C(=O)O1`, for which the Potency entry was “inactive”.

For `CC(C)(C)c1cc(O)ccc1O`, the Potency result was “inactive”.

`CC(C)CCON=O`: the Potency result is “inactive”.

`CC(C)Nc1ccc(Nc2ccccc2)cc1`: the activity change, negative = cytotoxicity was -116% (active).

For `Clc1ccccc1Cl`, the Potency entry was “inactive”.

With `O=C1CCO1`, the Potency entry was “inactive”.

Regarding `S=C=S`, the Potency result is “inactive”.

For `C[C@H]1CC[C@@H]2[C@@H](C)[C@H]3[C@H](C[C@H]4[C@@H]5CC=C6CC(O[C@@H]7O[C@H](CO)[C@H](O)[C@H](O[C@@H]8O[C@H](CO)[C@@H](O)[C@H](O)[C@H]8O)[C@H]7O[C@H]7O[C@@H](C)[C@H](O)[C@@H](O)[C@H]7O)CC[C@]6(C)[C@H]5CC[C@]34C)N2C1` (stereo partly specified), the Potency is 31.6 µM (active).

In the case of `O=C1C=CC(=O)C=C1`, the Potency entry was “inactive”.

Take `Oc1cc(Cl)c(Cl)cc1Cl`: the Potency is 25.1 µM (active).

As for `O=Cc1ccco1`, the Potency result was “inactive”.

`[O]=[Cr](=[O])([OH])[O][Cr](=[O])(=[O])[OH]`: the activity change, negative = cytotoxicity is -124% (active); the Potency is 39.8 µM (active) and 25.1 µM (active).

For the compound `O=C/C=C/c1ccccc1`, the Potency result is “inactive”.

On to `[Cl-].[Cl-].[Hg+2]`, for which the Potency is 31.6 µM (active).

`NNC(N)=O`: the Potency entry is “inactive”.

Consider `COC1=CC(=O)O[C@@H](/C=C/c2ccccc2)C1`, for which the Potency result was “inactive”.

`ClC(Cl)(Cl)Cl`: the Potency result was “inactive”.

`ClCC1CO1` (stereo unspecified): the Potency result is “inactive”.

For `CCOC(=O)c1ccccc1C(=O)OCC`, the Potency entry was “inactive”.

`[O]=[Cd]`: the Potency entry was “inactive”.

Take `C[C@]12CCC(=O)C[C@@H]1CC[C@@H]1[C@@H]2CC[C@]2(C)[C@@H](O)CC[C@@H]12`: the Potency result is “inactive”.

Consider `O=C(O)C(Cl)(Cl)Cl`, for which the Potency result was “inactive”.

On to `O=CC=O`, for which the Potency entry is “inactive”.
